Among the data in paper PMC7862700, “An all-to-all approach to the identification of sequence-specific readers for epigenetic DNA modifications on cytosine” are binding signal values, retold here.

What all share (experiment): DAPPL (digital affinity profiling via proximity ligation, sequencing); 10 mM Tris-HCl pH 7.5, 50 mM NaCl, 1 mM DTT, 4% glycerol, room temperature, 30 min; GST-TFs on glutathione beads, 16-mer random dsDNA library, 0.1% formaldehyde crosslink after washing; high values mean tight binding
Conditions in all cases: protein: recombinant; tags: N-terminal GST; dsDNA, one strand shown

For assay [1], the target named is T1, FLI1 (Homo sapiens, UniProt Q01543 1-452).
T1 sequence: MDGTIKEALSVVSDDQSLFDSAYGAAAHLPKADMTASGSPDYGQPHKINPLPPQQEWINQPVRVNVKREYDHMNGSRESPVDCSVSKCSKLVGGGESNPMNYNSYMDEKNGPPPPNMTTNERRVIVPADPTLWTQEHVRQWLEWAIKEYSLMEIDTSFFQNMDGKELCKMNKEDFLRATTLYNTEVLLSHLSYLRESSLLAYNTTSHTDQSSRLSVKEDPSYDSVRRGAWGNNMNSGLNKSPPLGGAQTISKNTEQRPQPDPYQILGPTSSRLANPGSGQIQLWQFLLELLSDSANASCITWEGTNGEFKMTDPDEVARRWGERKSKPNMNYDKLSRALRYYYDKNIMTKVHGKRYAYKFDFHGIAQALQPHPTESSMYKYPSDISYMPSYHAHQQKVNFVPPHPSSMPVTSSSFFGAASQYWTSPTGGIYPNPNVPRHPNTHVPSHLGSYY
Summed up: (§1)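 GST fusions of human transcription factors were expressed in yeast and captured with glutathione beads. Once given DNA barcodes and pooled alongside a tag-only sample, they were incubated for 30 min at room temperature with 200 nmole of a random double-stranded 16-mer DNA library in Tris/NaCl/DTT/glycerol buffer, then washed, crosslinked (0.1% formaldehyde), proximity-ligated, PCR-amplified and sequenced on an Illumina NextSeq500. The binding signal of each hexamer is its read frequency for a factor divided by its frequency for the tag-only sample.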

Assay [2] deals with T2, ELK1 (Homo sapiens, UniProt P19419 1-428).
T2 sequence: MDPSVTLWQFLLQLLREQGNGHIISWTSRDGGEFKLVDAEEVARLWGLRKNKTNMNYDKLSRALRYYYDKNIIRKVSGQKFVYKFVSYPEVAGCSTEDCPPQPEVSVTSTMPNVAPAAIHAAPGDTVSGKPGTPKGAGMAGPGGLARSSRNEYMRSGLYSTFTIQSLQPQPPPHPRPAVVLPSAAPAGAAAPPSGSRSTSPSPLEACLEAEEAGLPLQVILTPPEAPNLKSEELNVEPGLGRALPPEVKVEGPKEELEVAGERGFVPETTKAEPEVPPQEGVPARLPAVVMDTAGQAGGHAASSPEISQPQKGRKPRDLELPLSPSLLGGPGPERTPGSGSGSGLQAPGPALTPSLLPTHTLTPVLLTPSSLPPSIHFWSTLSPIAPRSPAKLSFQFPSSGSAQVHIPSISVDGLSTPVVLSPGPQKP
The method, boiled down: as §1

For assay [3], the target named is T3, GABPA (Homo sapiens, UniProt Q06546 1-454).
T3 sequence: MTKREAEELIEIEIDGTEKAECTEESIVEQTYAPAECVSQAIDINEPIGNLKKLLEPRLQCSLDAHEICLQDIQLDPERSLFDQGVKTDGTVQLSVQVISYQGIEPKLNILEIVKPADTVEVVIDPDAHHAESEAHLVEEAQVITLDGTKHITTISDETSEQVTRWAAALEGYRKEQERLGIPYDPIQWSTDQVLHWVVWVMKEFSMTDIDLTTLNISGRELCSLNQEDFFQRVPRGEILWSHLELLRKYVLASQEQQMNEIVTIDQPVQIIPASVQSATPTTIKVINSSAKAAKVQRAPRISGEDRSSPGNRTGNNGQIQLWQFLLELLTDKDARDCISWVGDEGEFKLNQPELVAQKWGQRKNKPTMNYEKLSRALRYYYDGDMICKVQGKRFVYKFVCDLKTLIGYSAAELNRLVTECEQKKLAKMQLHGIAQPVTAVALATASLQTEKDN
The method, boiled down: as §1

For assay [4], the target named is T4, ERG (Homo sapiens, UniProt P11308 1-479).
T4 sequence: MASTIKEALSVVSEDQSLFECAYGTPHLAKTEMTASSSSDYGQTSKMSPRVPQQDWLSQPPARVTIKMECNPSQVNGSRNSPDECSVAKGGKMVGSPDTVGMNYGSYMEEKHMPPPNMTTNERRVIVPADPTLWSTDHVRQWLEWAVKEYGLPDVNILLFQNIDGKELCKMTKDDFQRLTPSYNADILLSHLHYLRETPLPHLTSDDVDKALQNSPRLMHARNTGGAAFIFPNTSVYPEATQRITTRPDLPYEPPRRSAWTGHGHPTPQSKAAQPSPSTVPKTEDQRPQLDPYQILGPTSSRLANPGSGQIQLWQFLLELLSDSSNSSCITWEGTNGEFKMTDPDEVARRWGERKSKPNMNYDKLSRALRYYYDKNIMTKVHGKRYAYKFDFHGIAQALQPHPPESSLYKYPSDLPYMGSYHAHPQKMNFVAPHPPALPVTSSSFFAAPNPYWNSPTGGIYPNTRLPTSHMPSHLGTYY
The method, boiled down: as §1

The target of assay [5] is ELF1 (Homo sapiens, UniProt P32519 1-619). The method, boiled down: as §1
Chain of ELF1 (P32519 whole entry): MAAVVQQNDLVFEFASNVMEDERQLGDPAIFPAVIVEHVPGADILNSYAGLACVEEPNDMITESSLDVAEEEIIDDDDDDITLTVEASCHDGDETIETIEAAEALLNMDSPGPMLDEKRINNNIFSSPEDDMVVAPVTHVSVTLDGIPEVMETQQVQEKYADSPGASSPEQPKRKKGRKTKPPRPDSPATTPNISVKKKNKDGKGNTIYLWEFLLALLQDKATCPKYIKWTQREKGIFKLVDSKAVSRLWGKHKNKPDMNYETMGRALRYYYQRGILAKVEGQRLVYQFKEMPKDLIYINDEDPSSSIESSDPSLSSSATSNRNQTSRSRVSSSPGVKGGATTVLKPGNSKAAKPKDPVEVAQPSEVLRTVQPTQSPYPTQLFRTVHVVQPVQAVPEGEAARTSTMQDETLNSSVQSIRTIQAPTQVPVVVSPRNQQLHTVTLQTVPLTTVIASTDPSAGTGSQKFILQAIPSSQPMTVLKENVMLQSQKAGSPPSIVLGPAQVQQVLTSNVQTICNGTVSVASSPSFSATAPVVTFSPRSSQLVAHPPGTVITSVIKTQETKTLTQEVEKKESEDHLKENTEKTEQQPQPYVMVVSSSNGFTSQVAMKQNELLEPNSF
Assay [6] addresses T5, EHF (Homo sapiens, UniProt Q9NZC4 1-300).
T5 sequence: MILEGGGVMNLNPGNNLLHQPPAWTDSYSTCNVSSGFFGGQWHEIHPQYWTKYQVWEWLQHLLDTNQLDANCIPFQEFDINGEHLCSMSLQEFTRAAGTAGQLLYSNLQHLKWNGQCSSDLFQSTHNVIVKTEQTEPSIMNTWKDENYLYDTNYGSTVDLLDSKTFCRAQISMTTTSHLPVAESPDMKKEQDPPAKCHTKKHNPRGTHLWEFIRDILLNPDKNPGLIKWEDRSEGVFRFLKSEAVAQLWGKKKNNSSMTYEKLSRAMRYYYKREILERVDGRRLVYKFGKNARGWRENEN
The method, boiled down:
as §1

Assay [7] concerns the target SPI1 (Homo sapiens, UniProt P17947 1-270). Summed up: as §1
Assay [8] deals with SPIB (Homo sapiens, UniProt Q01892 1-262). Summed up:
as §1

Assay [9] deals with T6, ELK3 (Homo sapiens, UniProt P41970 1-407).
T6 sequence: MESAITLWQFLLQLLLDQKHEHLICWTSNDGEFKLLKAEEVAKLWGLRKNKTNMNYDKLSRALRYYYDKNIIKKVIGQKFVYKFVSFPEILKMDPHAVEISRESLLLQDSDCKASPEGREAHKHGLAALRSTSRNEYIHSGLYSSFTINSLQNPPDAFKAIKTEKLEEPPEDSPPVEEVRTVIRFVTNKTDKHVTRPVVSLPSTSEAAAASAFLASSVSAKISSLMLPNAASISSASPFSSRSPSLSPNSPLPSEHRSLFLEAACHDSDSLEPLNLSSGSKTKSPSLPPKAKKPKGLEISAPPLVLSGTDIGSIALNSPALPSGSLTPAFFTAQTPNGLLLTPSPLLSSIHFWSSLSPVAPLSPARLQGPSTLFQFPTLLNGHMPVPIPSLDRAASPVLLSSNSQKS
Summed up: as §1

In assay [10] the target is T7, FEV (Homo sapiens, UniProt Q99581 1-238).
T7 sequence: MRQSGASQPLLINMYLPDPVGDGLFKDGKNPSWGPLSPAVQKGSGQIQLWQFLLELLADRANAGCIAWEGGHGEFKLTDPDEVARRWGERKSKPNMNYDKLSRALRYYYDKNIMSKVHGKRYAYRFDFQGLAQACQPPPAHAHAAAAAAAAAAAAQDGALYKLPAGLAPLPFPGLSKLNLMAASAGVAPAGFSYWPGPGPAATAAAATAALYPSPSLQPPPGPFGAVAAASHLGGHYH
The method, boiled down:
as §1

Assay [11] addresses ETV5 (Homo sapiens, UniProt P41161 1-510). The method, boiled down: as §1
Assay [12] addresses T8, SPIC (Homo sapiens, UniProt Q8N5J4 1-248).
T8 sequence: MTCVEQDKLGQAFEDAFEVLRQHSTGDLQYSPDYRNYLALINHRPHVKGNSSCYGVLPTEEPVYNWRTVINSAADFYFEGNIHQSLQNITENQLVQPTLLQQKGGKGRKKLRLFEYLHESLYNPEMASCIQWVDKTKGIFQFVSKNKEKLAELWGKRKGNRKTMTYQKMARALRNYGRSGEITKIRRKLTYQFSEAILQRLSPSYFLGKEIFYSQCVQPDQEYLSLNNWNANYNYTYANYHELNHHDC
Summed up: as §1

The target in assay [13] is ELF4 (Homo sapiens, UniProt Q99607 1-663). Summed up:
as §1

In assay [14] the target is T9, ELK4 (Homo sapiens, UniProt P28324-2 1-405).
T9 sequence: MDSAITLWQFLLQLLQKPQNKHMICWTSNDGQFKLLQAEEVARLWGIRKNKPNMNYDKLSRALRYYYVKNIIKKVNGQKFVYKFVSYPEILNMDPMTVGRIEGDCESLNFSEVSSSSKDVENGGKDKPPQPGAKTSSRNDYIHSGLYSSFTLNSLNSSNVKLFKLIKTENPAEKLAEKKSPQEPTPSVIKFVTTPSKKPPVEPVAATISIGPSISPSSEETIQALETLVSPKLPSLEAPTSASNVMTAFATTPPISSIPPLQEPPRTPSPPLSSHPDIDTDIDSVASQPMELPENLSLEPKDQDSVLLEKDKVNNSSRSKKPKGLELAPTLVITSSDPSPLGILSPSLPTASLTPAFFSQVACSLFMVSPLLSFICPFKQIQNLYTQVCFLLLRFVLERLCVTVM
The method, boiled down:
as §1

Assay [15] addresses T10, ETV2 (Homo sapiens, UniProt O00321 1-342).
T10 sequence: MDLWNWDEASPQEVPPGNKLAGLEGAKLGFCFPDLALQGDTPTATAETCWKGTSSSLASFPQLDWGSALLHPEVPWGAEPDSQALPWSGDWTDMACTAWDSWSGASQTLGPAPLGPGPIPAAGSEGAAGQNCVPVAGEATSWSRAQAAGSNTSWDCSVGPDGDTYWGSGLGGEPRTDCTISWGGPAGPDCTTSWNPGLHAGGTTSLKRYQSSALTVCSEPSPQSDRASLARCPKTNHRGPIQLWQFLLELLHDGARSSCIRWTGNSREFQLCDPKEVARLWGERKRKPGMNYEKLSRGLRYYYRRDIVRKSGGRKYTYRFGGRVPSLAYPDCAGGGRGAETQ
The method, boiled down: as §1

Assay [16] has as its target T11, ELF3 (Homo sapiens, UniProt P78545 1-371).
T11 sequence: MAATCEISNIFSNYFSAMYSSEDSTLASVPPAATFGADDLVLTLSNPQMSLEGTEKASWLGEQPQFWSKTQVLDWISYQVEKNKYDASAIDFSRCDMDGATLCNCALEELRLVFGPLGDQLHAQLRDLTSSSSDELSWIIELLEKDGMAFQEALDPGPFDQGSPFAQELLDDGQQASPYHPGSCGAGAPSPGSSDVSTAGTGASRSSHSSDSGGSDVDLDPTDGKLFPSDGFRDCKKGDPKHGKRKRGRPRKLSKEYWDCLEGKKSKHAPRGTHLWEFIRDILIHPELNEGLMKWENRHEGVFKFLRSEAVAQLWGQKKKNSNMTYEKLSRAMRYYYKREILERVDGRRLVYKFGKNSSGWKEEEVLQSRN
The method, boiled down: as §1

Assay [17] concerns the target ETV1 (Homo sapiens, UniProt P50549 1-477). Summed up:
as §1

Chain of ETV1 (P50549 whole entry): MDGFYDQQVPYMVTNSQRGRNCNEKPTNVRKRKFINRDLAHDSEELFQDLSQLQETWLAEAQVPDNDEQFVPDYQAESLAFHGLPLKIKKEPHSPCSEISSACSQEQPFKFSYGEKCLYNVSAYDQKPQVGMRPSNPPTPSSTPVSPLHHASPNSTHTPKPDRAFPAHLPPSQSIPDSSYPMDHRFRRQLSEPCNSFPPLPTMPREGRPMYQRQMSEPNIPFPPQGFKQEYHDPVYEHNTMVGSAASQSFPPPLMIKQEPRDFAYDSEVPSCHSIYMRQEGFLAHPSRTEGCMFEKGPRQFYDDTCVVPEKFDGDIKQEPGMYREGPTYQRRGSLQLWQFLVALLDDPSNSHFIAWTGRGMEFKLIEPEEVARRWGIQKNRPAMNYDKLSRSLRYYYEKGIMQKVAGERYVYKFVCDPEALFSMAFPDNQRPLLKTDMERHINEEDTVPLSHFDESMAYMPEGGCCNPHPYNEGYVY
Chain of ELF4 (Q99607 whole entry): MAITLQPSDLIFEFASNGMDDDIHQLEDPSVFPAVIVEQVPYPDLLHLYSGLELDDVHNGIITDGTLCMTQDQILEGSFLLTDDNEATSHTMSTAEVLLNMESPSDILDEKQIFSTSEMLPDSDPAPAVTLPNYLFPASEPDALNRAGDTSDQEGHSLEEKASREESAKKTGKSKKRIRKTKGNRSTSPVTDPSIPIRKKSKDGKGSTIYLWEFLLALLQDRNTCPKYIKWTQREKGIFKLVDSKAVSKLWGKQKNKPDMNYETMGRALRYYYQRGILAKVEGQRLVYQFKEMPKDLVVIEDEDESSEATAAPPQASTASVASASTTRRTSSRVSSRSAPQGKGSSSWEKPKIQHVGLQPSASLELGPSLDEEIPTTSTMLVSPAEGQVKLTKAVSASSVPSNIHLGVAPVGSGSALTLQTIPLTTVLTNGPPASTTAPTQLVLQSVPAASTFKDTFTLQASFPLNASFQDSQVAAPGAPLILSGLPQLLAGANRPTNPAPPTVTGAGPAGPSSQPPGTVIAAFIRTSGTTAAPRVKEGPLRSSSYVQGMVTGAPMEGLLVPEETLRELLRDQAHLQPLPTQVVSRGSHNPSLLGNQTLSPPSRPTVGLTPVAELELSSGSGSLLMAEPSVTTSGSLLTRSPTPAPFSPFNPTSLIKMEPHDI
Chain of SPIB (Q01892 whole entry): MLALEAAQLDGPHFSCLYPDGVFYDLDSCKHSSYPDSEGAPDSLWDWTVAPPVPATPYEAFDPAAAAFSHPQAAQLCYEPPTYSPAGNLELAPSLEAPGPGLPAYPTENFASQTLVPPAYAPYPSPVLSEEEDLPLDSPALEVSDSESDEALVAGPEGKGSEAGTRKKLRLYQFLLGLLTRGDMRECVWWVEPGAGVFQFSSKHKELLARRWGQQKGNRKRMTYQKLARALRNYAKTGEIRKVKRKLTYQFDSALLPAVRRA
Chain of ETV5 (P41161 whole entry): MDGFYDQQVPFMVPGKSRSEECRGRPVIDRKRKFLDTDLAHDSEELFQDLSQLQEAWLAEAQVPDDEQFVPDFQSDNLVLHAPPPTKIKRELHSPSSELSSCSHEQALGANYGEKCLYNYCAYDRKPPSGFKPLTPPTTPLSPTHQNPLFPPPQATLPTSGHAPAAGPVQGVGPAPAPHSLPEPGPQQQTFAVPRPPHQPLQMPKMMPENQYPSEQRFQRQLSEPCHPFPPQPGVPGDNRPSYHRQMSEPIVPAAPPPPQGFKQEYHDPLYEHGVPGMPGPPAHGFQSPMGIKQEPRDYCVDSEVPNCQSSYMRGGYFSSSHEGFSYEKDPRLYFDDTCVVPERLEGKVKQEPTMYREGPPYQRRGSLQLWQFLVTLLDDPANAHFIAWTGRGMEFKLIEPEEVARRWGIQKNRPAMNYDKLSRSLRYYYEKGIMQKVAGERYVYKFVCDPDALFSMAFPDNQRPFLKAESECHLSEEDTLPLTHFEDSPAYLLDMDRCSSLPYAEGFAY

As to GATACG, the binding signal in assay [1] was 1.11 fold enrichment (6-mer frequency, TF over GST control); in assay [2], 1.12 fold enrichment (6-mer frequency, TF over GST control); in assay [3], 1.12 fold enrichment (6-mer frequency, TF over GST control); in assay [4] it was 1.11 fold enrichment (6-mer frequency, TF over GST control); in assay [5] it was 1.15 fold enrichment (6-mer frequency, TF over GST control); in assay [6], 1.24 fold enrichment (6-mer frequency, TF over GST control). The binding signal in assay [7] is 1.04 fold enrichment (6-mer frequency, TF over GST control); in [8], 1.17 fold enrichment (6-mer frequency, TF over GST control); in assay [9] it was 1.18 fold enrichment (6-mer frequency, TF over GST control); in [10], 1.08 fold enrichment (6-mer frequency, TF over GST control); in assay [11], 1.1 fold enrichment (6-mer frequency, TF over GST control); in assay [12] it was 1.2 fold enrichment (6-mer frequency, TF over GST control). Also, the binding signal was 1.07 fold enrichment (6-mer frequency, TF over GST control) in assay [13]; 1.13 fold enrichment (6-mer frequency, TF over GST control) in assay [14]; 1.06 fold enrichment (6-mer frequency, TF over GST control) in [15]; 1.09 fold enrichment (6-mer frequency, TF over GST control) in assay [16]; 1.1 fold enrichment (6-mer frequency, TF over GST control) in [17].

For the sequence ACTACA, the binding signal is 1.32 fold enrichment (6-mer frequency, TF over GST control) in [1]; 1.21 fold enrichment (6-mer frequency, TF over GST control) in assay [2]; 1.32 fold enrichment (6-mer frequency, TF over GST control) in [3]; 1.16 fold enrichment (6-mer frequency, TF over GST control) in assay [4]; 1.19 fold enrichment (6-mer frequency, TF over GST control) in assay [5]; 1.15 fold enrichment (6-mer frequency, TF over GST control) in [6]. Further, the binding signal in [7] was 1.13 fold enrichment (6-mer frequency, TF over GST control); in assay [8], 1.28 fold enrichment (6-mer frequency, TF over GST control); in [9], 1.11 fold enrichment (6-mer frequency, TF over GST control); in assay [10] it was 1.17 fold enrichment (6-mer frequency, TF over GST control); in assay [11] it was 1.24 fold enrichment (6-mer frequency, TF over GST control); in assay [12] it was 1.06 fold enrichment (6-mer frequency, TF over GST control). For the same sequence, the binding signal in assay [13] is 1.16 fold enrichment (6-mer frequency, TF over GST control); in assay [14] it was 1.07 fold enrichment (6-mer frequency, TF over GST control); in assay [15] it was 1.11 fold enrichment (6-mer frequency, TF over GST control); in assay [16] it was 1.04 fold enrichment (6-mer frequency, TF over GST control); in assay [17], 1.22 fold enrichment (6-mer frequency, TF over GST control).
